From PubChem BioAssay
Most compounds without a hit are left out; they make up all but 2.6% or so of the library.
Epigenetic mod: epigenetic GFP locus derepression in mouse cells. AID 597. mouse C127i GFP locus derepression, cytometry, 30 h. 68,000 compounds, 0.09% hits. Potency, µM (series often up to 46.1 µM), without a hit: at the highest dose GFP derepression (activation); further: % of control where 0% means no effect
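Read-out is the number of GFP-positive cells, scored as fluorescent objects 20 to 120 um wide, reflecting derepression of a silenced CMV-GFP reporter in murine C127i cells after 30 h compound exposure at 37 C.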
Luciferase inh: blocks Photinus pyralis firefly luciferase activity; P08659; purified firefly luciferase, luminescence, 8 min; Potency, µM (doses to about 57.1 µM), without a hit: at the highest dose activity change, negative = inhibition, hits mostly inhibitors; 72,000 compounds, 2.2% hits; further: potency means the concentration at half of the fitted maximal effect; on the % scale 0 is the no-effect control and ±100 the full control effect; nearly all actives have a fitted effect of over 40% in size
Target sequence (P08659 whole entry, looked up): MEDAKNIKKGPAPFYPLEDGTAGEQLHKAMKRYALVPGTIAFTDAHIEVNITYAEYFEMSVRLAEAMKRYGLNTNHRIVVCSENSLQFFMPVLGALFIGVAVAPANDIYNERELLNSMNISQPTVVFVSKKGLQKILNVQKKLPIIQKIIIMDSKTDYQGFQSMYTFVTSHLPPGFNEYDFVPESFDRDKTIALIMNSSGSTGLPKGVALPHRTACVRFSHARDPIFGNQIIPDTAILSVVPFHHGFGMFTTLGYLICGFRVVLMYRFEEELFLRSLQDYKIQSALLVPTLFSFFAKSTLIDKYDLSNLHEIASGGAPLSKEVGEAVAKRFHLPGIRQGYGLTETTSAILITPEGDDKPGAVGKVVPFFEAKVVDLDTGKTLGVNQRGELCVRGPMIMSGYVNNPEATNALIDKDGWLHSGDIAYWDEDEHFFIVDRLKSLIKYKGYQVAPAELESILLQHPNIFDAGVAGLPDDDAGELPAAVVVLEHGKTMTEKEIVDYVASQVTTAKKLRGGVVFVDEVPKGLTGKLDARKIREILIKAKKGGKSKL
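Inhibition of light generation by firefly luciferase from ATP and luciferin was profiled with concentration-response curves per sample, ATP held at 10 uM within the enzyme's linear range. Plates were read by luminescence after an 8-minute ambient incubation.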
UbGFP stabilizer: proteasome inhibitors stabilizing ubiquitin-GFP reporter; Ubiquitin-GFP reporter cells, proteasome inhibition, GFP fluorescence; response scale: untreated = 0%, 10 µM MG-132 = 100%; Potency, µM (highest dose often 45.9 µM), for inactives: at the highest dose activation (GFP accumulation), actives largely listed as activators; 67,000 tested, under 10 active; AID 526; active means well fitted activation curve with a large enough effect, not every such curve was filed as active; inconclusive means small, poorly fitted or top-dose-only effect, or another doubt; inactive means no such curve, though single readings can be large or run the other way; further: potency means the concentration at half of the fitted maximal effect
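Proteasome blockade was scored as a rise in GFP-expressing U2OS cells carrying a ubiquitin(G76V)-GFP construct, imaged after 4 hr compound treatment at 37 °C across a 46 uM–2.9 nM series.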
Bst PK mod: alters activity of Bacillus stearothermophilus pyruvate kinase; purified pyruvate kinase, luminescence ATP production; ribose 5-phosphate activator present at AC10; Potency, µM; 51,000 compounds, 1.2% hits; AID 361; in the data active means potency below about 11 µM; inconclusive means mostly about 12 µM to 25 µM;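 the screen sought inhibitors and activators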;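 further: potency means the concentration at half of the fitted maximal effect; scaled between full activation by ribose 5 phosphate and full inhibition by luteolin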
HBB splicing: alters splicing of the hemoglobin beta chain; HBB splicing reporter cell assay, activation; EGFP reporter with mutant IVS2-654 intron; response scale: normalised to 500 nM splice-correcting PNA; Potency, µM (highest dose often 46.1 µM), for the others: at the top dose activation, hits mostly activators; 65,000 compounds, 0.06% hits; AID 925; further: potency means the concentration at half of the fitted maximal effect; 0% is about no effect
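HeLa cells stably expressing EGFP interrupted by mutant beta-globin intron 2 (IVS2-654), 500/well in 2% FCS. Treated with compound for 2 days at 37C. Splicing correction scored as total well GFP intensity (488 nm excitation, 500-520 nm emission); 500 nM antisense PNA served as control.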
The depositor's hits bear a star; i = inactive; ? = inconclusive; nt = no result given; [ ] = another dose, or the depositor's remark. Unless noted, the call rests on the fitted dose curve; in most records, active means well fitted curve in the direction sought with a large enough effect; inconclusive means small, poorly fitted or top-dose-only effect, or another doubt; inactive means no such curve, though single readings can be large; an effect the other way counts as inactive or inconclusive.

SMILES	Epigenetic mod	Luciferase inh	UbGFP stabilizer	Bst PK mod	HBB splicing
COc1ccc(C(=O)N2CCC3(CCN(CC(C)C)CC3)CC2)cc1	12%[9.22 µM]	2%[11.4 µM]	0%	nt	-1%
Cc1ccc(C2=C(Cl)C(=O)C(c3ccc(C)cc3)=C(Cl)C2=O)cc1	-3%[9.22 µM]	-1%[11.4 µM]	-8%[9.17 µM]	nt	3%[9.22 µM]
Cn1c(CNc2nc3ccccc3n2C)nc2ccccc21	2%	-2%	-6%	nt	0%
COc1ccc(N2CC(O)=C(c3nc4ccccc4s3)C2=N)cc1	0%	-37%	-1%	nt	0%
COc1cccc(Nc2ncc3nc(C)c(=O)n(Cc4cccs4)c3n2)c1	19%[9.22 µM]	1%[11.4 µM]	25%	nt	16µM*
COc1ccc(-c2nc3cnc(N4CCN(C)CC4)nc3n(CCc3ccccc3)c2=O)cc1	2%[9.22 µM]	1%[11.4 µM]	?	nt	?
C=CCSc1nnc(-c2cccnc2)o1	3%	-1%	0%	nt	0%
COc1ccc(C(=O)/C=C/N2CCCCC2)cc1OC	-2%	-22%	24%[9.17 µM]	nt	0%[0.0738 µM]
O=C(OCc1c(Cl)cccc1Cl)c1ccccn1	1%	0%	-2%	3.8*	-4%
Cc1cnc(C(=O)Nc2ccc(F)c(F)c2)cn1	-2%	-2%	1%	>57	-1%
Cc1cccc2nc(CSCc3ccco3)cn12	23%	25µM*	4%	nt	2%
O=C(O)c1cccc(C[C@H](Br)C(=O)O)c1	10%[9.22 µM]	3%[11.4 µM]	5%[9.17 µM]	nt	2%[9.22 µM]
Cc1cc(=O)oc2c(OS(C)(=O)=O)c(OS(C)(=O)=O)ccc12	0%[9.22 µM]	2%[11.4 µM]	-6%[9.17 µM]	nt	0%[9.22 µM]
CC1CCN(c2nncc3ccccc23)CC1	4%	-1%	8%	>57	0%[57.5 µM]
COc1cccc(C(=O)Nc2ccc(NC(=O)C(C)C)nc2)c1	0%	-12%	-2%	>57	nt
O=C(COc1ccc(F)cc1Br)N1CCc2ccccc21	-2%	7.9µM*	-3%	>57	0%[57.5 µM]
CCCCC(=O)Nc1cc2nn(-c3ccc(OC)cc3)nc2cc1C	-3%	-8%	-2%	>57	nt
O=C(Nc1ccc2c(c1)OCCO2)c1ccc(Cl)c(S(=O)(=O)N2CCOCC2)c1	0%	-9%	-6%	>57	1%
O=c1c2c(nc3c(-c4ccc(Cl)cc4)c[nH]n13)CCCC2	0%	2%	-5%	3.2*	0%[57.5 µM]
COc1ccc(-c2cc(C(=O)N3CCCc4ccccc43)no2)cc1	-2%	16µM*	-10%	i	1%
c1ccc2c(N3CCCCC3)nc(N3CCCC3)nc2c1	8%	4%	-1%	>57	2%
Cn1c(-c2ccc3ccccc3n2)nc2cnccc21	2%	13µM*	-2%	?	4%[0.369 µM]
COc1ccc(N/C=C(\C#N)c2nc3ccccc3n2C)c(OC)c1	-6%[20.6 µM]	4µM*	nt	10*	nt
CCCCN1C(=O)/C(=C2\SC(N3CCCCC3)=NC2=O)c2ccccc21	12%	7.9µM*	0%	nt	-3%
Cc1cccc(-c2cc3nc4c(c(N5CCC6(CC5)OCCO6)n3n2)CCCC4)c1	4%	-2%	-2%	>57	0%[57.5 µM]
SMILES	Epigenetic mod	Luciferase inh	UbGFP stabilizer	Bst PK mod	HBB splicing
COc1ncc2nc(C)c(=O)n(Cc3cccs3)c2n1	-3%[9.22 µM]	1%[11.4 µM]	3%	nt	1%
CC#C[C@@]1(O)CC[C@@H]2[C@@H]3CCC4=CC(=O)CCC4=C3[C@@H](c3ccc(N(C)C)cc3)C[C@]21C	-3%	-9%	7%	nt	0%
COc1ccc(-c2nc3ccccc3s2)cc1O	8%	1µM*	-5%	0.64*	-1%
Cc1ccc(NC(=O)c2noc3c2CCCCC3)cc1	2%	13µM*	-11%	nt	2%
COc1cccc(-c2cc(=O)c3ccccc3o2)c1N	1%	13µM*	-3%	nt	-1%
Cc1ccc(N2C(=O)c3n[nH]c(C)c3C2c2ccco2)cc1 (centres undefined)	0%	16µM*	-6%	nt	1%[1.84 µM]
O=C(Nc1ccc(N2CCCCC2)c(Cl)c1)c1ncn[nH]1	0%	10µM*	3%	nt	nt
COc1cccc(NC(=O)c2ccc(CN3CCOCC3)cc2)c1	1%	?	5%	nt	0%[57.5 µM]
CN(C)CCC(=O)[C@@]1(O)CC[C@H]2[C@H]3CC=C4C[C@@H](O)CC[C@]4(C)[C@H]3CC[C@]21C	?	4%[11.4 µM]	0%[9.17 µM]	nt	3%[9.22 µM]
Cc1oc(-c2nc3ccccc3n2C)cc1C(=O)c1ccccc1	-2%	2.5µM*	13%	3.4*	-1%
COc1ccc2[nH]cc(CCNc3nc(-c4cccnc4)nc4ccccc34)c2c1	8%[9.22 µM]	-7%[2.29 µM]	-1%	nt	0%
Cc1nnc(NC(=O)c2ccc3c(c2)C(=O)N(CC2CCCO2)C3=O)s1 (centres undefined)	6%	-21%	4%	nt	-1%
N#C[C@@H](Cc1ccc(O)c(O)c1)C(=O)N1CCc2ccccc21	-1%	1%	-6%	nt	1%
Cc1cnc(CNc2ncnc3ccc(-c4cccc(NS(C)(=O)=O)c4)cc23)cn1	-5%[9.22 µM]	1%[2.29 µM]	7%	nt	0%
O=C(O)CCSCc1ccccc1	0%[9.22 µM]	2%[11.4 µM]	12%[9.17 µM]	nt	2%[9.22 µM]
Cc1ccc2nc(-c3cccc(NC(=O)c4ccco4)c3)[nH]c2c1	-2%	10µM*	14%	6.4*	-1%
O=C1C(C=NCCN2CCOCC2)=C(O)c2ccccc21	0%	13µM*	26%[9.17 µM]	nt	0%[0.0738 µM]
COc1cc(C(=O)Nc2ccc(NC(=O)C3CC3)nc2)cc(OC)c1OC	0%	-3%	1%	>57	nt
Brc1ccc(-c2nc(-c3ccccn3)no2)o1	0%	3.2µM*	-3%	nt	-2%
